# Legend:
# Test in all cases: DAPPL (digital affinity profiling via proximity ligation, sequencing); 10 mM Tris-HCl pH 7.5, 50 mM NaCl, 1 mM DTT, 4% glycerol, room temperature, 30 min; GST-TFs on glutathione beads, 16-mer random dsDNA library, 0.1% formaldehyde crosslink after washing; high values mean tight binding
# FEV = molecular target: T1, FEV (Homo sapiens, UniProt Q99581 1-238); conditions: protein: recombinant; tags: N-terminal GST; dsDNA, one strand shown
# T1 sequence: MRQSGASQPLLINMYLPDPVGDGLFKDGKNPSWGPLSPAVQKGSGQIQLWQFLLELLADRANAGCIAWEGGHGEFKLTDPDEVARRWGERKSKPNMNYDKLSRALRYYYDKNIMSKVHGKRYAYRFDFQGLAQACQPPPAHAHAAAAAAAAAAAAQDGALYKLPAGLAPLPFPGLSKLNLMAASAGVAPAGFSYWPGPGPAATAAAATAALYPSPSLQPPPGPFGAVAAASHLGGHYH
# Outline: (§1)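 Sequencing on an Illumina NextSeq500 followed washing, crosslinking with 0.1% formaldehyde, proximity ligation (BsaI/T4 ligase, 1 h, 37 °C) and PCR amplification of pools that had been incubated for 30 min at room temperature with 200 nmole of a random double-stranded 16-mer DNA library in Tris/NaCl/DTT/glycerol buffer. Each pool held DNA-barcoded human transcription factors, expressed in yeast as GST fusions and captured on glutathione beads, plus a tag-only sample. Binding signal is a hexamer's read frequency for a factor divided by its frequency in the tag-only sample.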
# ETV5 = ETV5 (Homo sapiens, UniProt P41161 1-510); conditions: protein: recombinant; tags: N-terminal GST; dsDNA, one strand shown
# Outline: as §1
# HSF1 = HSF1 (Homo sapiens, UniProt Q00613 1-529); conditions: protein: recombinant; tags: N-terminal GST; chain copies: 3; dsDNA, one strand shown
# Outline: as §1
# SPIC = molecular target: T2, SPIC (Homo sapiens, UniProt Q8N5J4 1-248); conditions: protein: recombinant; tags: N-terminal GST; dsDNA, one strand shown
# T2 sequence: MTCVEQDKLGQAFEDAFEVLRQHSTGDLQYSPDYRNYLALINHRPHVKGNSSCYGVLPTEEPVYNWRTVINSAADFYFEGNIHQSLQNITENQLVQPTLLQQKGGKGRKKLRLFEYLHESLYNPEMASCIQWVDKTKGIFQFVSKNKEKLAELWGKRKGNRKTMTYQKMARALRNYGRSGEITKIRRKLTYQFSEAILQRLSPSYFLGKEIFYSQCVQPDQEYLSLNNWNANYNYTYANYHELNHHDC
# Outline: as §1
# ELF4 = ELF4 (Homo sapiens, UniProt Q99607 1-663); conditions: protein: recombinant; tags: N-terminal GST; dsDNA, one strand shown
# Outline: as §1
# ELK4 = molecular target: T3, ELK4 (Homo sapiens, UniProt P28324-2 1-405); conditions: protein: recombinant; tags: N-terminal GST; dsDNA, one strand shown
# T3 sequence: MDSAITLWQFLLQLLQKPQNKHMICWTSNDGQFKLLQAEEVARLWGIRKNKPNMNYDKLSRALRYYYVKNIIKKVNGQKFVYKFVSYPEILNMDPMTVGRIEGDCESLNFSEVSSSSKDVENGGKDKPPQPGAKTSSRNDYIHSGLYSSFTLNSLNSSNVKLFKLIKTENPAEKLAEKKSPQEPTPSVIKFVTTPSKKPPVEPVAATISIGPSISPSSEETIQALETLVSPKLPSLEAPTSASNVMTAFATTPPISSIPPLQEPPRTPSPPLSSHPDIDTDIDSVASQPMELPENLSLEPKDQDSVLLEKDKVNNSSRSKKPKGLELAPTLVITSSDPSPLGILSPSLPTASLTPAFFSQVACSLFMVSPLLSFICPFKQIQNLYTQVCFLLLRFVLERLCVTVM
# Outline: as §1
# ETV2 = molecular target: T4, ETV2 (Homo sapiens, UniProt O00321 1-342); conditions: protein: recombinant; tags: N-terminal GST; dsDNA, one strand shown
# T4 sequence: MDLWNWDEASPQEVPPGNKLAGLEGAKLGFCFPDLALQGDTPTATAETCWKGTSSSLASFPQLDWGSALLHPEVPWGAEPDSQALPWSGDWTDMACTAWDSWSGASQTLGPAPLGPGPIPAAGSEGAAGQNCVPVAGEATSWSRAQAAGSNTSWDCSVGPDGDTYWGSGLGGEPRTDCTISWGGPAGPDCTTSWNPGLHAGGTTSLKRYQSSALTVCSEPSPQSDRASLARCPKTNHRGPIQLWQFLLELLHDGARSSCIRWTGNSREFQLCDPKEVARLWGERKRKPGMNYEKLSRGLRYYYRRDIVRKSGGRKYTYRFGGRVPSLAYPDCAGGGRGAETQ
# Outline: as §1
# ELF3 = molecular target: T5, ELF3 (Homo sapiens, UniProt P78545 1-371); conditions: protein: recombinant; tags: N-terminal GST; dsDNA, one strand shown
# T5 sequence: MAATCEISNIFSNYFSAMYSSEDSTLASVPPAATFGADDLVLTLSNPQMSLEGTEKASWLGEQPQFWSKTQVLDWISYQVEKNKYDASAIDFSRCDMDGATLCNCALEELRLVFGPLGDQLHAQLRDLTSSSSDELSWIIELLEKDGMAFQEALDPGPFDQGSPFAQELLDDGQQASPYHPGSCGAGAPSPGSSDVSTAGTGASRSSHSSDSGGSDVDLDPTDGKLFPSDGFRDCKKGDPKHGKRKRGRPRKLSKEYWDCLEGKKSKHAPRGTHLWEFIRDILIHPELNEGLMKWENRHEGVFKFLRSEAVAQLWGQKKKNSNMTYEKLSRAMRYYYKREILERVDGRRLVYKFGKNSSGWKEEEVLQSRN
# Outline: as §1
# CRX = CRX (Homo sapiens, UniProt O43186 1-299); conditions: protein: recombinant; tags: N-terminal GST; dsDNA, one strand shown
# Outline: as §1
# ETV1 = ETV1 (Homo sapiens, UniProt P50549 1-477); conditions: protein: recombinant; tags: N-terminal GST; dsDNA, one strand shown
# Outline: as §1
# Chain of HSF1 (Q00613 whole entry): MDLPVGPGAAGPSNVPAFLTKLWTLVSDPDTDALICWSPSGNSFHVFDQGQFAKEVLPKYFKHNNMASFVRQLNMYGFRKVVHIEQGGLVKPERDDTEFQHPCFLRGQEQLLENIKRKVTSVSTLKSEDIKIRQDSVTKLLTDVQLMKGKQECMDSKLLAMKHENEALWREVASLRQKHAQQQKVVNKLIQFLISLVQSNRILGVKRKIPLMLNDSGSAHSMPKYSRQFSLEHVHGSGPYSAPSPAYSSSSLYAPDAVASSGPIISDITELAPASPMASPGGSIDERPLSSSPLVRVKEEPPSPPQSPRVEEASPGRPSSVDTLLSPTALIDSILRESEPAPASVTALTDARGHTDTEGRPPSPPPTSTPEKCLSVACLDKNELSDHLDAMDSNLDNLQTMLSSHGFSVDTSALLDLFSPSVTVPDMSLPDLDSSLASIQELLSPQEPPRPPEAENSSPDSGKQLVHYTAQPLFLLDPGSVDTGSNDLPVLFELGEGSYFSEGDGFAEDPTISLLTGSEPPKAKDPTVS
# Chain of ETV1 (P50549 whole entry): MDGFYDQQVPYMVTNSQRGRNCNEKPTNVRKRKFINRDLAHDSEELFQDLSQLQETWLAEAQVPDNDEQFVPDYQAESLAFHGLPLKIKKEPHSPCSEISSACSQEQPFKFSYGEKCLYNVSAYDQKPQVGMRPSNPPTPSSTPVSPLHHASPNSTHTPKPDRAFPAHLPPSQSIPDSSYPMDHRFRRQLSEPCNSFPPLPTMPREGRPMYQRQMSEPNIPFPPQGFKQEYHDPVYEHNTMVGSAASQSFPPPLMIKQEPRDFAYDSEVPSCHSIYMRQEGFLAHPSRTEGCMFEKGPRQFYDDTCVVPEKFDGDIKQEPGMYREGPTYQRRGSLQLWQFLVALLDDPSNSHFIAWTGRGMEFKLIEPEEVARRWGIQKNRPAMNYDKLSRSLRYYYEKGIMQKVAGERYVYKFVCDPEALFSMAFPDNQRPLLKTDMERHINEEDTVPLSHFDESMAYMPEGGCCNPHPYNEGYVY
# Chain of CRX (O43186 whole entry): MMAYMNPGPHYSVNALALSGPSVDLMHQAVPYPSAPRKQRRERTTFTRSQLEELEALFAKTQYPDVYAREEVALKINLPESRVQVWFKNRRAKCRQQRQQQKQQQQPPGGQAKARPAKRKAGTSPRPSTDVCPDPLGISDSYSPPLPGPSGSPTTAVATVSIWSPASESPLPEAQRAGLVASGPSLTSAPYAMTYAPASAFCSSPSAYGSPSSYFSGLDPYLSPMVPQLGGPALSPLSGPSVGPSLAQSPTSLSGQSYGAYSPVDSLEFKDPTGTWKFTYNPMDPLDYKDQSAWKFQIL
# Chain of ETV5 (P41161 whole entry): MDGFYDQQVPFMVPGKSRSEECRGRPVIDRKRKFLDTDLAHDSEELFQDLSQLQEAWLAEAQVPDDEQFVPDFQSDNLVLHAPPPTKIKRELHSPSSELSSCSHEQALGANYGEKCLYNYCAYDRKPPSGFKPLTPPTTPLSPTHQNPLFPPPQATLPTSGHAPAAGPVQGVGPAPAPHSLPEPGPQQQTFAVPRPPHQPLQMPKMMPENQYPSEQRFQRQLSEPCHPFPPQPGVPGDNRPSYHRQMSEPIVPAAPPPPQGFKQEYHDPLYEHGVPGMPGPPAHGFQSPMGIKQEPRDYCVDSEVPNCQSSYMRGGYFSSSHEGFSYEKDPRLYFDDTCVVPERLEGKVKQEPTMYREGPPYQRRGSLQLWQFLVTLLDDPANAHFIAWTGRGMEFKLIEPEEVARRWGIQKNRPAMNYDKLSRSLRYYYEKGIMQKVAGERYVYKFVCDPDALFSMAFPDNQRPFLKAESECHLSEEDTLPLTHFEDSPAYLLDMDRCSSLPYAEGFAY
# Chain of ELF4 (Q99607 whole entry): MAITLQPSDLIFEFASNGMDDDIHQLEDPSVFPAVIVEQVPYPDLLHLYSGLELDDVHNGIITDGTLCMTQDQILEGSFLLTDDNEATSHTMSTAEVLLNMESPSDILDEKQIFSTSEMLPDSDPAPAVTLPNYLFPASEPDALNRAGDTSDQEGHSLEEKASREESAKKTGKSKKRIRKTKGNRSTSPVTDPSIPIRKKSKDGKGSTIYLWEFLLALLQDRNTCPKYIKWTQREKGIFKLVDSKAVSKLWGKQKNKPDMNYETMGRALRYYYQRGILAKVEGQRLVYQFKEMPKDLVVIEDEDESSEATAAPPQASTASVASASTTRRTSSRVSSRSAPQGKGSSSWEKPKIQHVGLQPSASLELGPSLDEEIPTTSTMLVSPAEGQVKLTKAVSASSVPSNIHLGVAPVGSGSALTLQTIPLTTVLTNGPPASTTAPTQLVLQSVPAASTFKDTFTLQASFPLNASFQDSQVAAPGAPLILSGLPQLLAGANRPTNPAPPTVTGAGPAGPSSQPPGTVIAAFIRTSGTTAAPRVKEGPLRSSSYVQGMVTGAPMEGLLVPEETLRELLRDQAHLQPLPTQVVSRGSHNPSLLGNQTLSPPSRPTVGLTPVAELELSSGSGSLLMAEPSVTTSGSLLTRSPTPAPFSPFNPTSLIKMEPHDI
sequence,measurement,setting,value
TCCACA,binding signal,FEV,"1.21 fold enrichment (6-mer frequency, TF over GST control)"
same,binding signal,ETV5,"1.25 fold enrichment (6-mer frequency, TF over GST control)"
same,binding signal,HSF1,"1.36 fold enrichment (6-mer frequency, TF over GST control)"
same,binding signal,SPIC,"1.31 fold enrichment (6-mer frequency, TF over GST control)"
same,binding signal,ELF4,"1.27 fold enrichment (6-mer frequency, TF over GST control)"
same,binding signal,ELK4,"1.25 fold enrichment (6-mer frequency, TF over GST control)"
same,binding signal,ETV2,"1.17 fold enrichment (6-mer frequency, TF over GST control)"
same,binding signal,ELF3,"1.22 fold enrichment (6-mer frequency, TF over GST control)"
same,binding signal,CRX,"1.1 fold enrichment (6-mer frequency, TF over GST control)"
same,binding signal,ETV1,"1.15 fold enrichment (6-mer frequency, TF over GST control)"

# Source: PMC7862700, “An all-to-all approach to the identification of sequence-specific readers for epigenetic DNA modifications on cytosine”
